Reference: PubChem BioAssay (NCI)
Compounds without any hit were thinned out: in the full panel of roughly 79,000, 15% have a hit. Cut-off read from the data, not from the text of the source: active = growth inhibition above about 70%; inactive = the rest.

Legend:
[1] = NCI Yeast Anticancer Drug Screen. Data for the rad50 strain (AID 155);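 note: 0% = growth of vehicle-only cultures of the same strain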; details: S. cerevisiae rad50 strain growth inhibition; at 50.0 µM; hits give high values
Method in brief: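 Compounds were tested on a yeast strain with an engineered DNA damage repair alteration; the reported value is growth inhibition normalised to vehicle treatment.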

[2] = NCI Yeast Anticancer Drug Screen. Data for the mec2-1 strain (AID 157); details: S. cerevisiae mec2-1 strain, at 50.0 µM, hits give high values
Method in brief: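 Using mec2-1 yeast: add compound, measure growth, express inhibition versus vehicle-treated cultures.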

[3] = NCI Yeast Anticancer Drug Screen. Data for the sgs1 mgt1 strain (AID 161);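 note: 0% = growth of cultures given vehicle only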; details: S. cerevisiae sgs1 mgt1 strain, at 50.0 µM, hits give high values
Method in brief: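 Percent growth inhibition was derived by comparing compound-exposed mutant yeast with vehicle-exposed cultures. The strain carries alterations in DNA damage repair.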

[4] = NCI Yeast Anticancer Drug Screen. Data for the cln2 rad14 strain (AID 165);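 note: 0% = growth equal to vehicle treated cultures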; details: S. cerevisiae cln2 rad14 strain, at 50.0 µM, hits give high values
Method in brief: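 Yeast strain cln2 rad14, bearing defects in cell cycle control and DNA repair, serves as the test system; values reflect growth inhibition compared with vehicle.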

[5] = NCI Yeast Anticancer Drug Screen. Data for the bub3 strain (AID 167); details: S. cerevisiae bub3 mutant strain, at 50.0 µM, hits give high values
Method in brief: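 Growth of a checkpoint-deficient yeast mutant is measured after compound exposure. Values represent inhibition relative to vehicle.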

[6] = NCI Yeast Anticancer Drug Screen. Data for the mlh1 rad18 strain (AID 175); details: S. cerevisiae mlh1 rad18 strain growth inhibition; at 50.0 µM; hits give high values
Method in brief: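 Steps: expose repair-defective yeast to compound; measure growth; express inhibition against vehicle-treated controls.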

Measured: growth inhibition

CCCCCCCCCCCCCCOc1ccc(S(=O)(=O)/N=C(\N)NC(N)=NCCCCCCCCCC)cc1
inactive: [1] 30.2% | [2] -9.6% | [3] 10.2% | [4] -21.1% | [5] -2.2% | [6] 2.15%

C=C(C)C(O)CC(C)C (stereo unspecified)
inactive: [1] -8.6% | [2] 13.9% | [3] -15.2% | [4] 7.65% | [5] 2.95% | [6] 0.2%

CCOC(=O)/C(=C/c1ccc(N(C)C)cc1)N(CC)CC
inactive: [1] -34.2% | [2] -10.2% | [3] -14.9% | [4] 13.4% | [5] 7.25% | [6] -18.6%

CC[N+](C)(CC)CCOC(=O)C(c1ccccc1)C(O)C1CCCCC1 (stereo unspecified)
inactive: [1] 29.8% | [2] -5.45% | [3] 3.8% | [4] 17.3% | [5] -0.3% | [6] 8.75%

N#CCCSc1nnc(N)s1
inactive: [1] -7.85% | [2] -7.9% | [3] -8.65% | [4] 16.9% | [5] -2.95% | [6] -14.8%

CC(=O)NC1C(OC(C)C(=O)NC(C(=O)NC(CCC(=O)NCCCNC2c3ccccc3Nc3cccc([N+](=O)[O-])c32)C(N)=O)C(C)C)C(O)C(CO)OC1(C)OCc1ccccc1 (stereo unspecified)
inactive: [1] -29.1% | [2] -20.4% | [3] 4.3% | [4] 13.4% | [5] -25.8% | [6] 3.25%

O=[N+]([O-])c1ccc(CS(=O)(=O)O)cc1
inactive: [1] 6.25% | [2] -9.05% | [3] -6.4% | [4] -15.1% | [5] 8.8% | [6] -5.6%

CC1(O)/C=C\C=C(\CO)C2CC(C)(C)C2(O)CC1 (stereo unspecified)
inactive: [1] -29.9% | [2] -40% | [3] -43.1% | [4] -4.5% | [5] -46% | [6] -29.8%

COCCCNC(=O)C1C(=O)C(=O)N(CCCOC)C1=O (stereo unspecified)
inactive: [1] -2.35% | [2] -3.45% | [3] -15.8% | [4] 13.2% | [5] -5% | [6] -10.6%

N#CCCCCCCCCCC#N
inactive: [1] -18.9% | [2] -36% | [3] -47.4% | [4] 25.9% | [5] -52.5% | [6] 11.4%

COC1OC(COC(=O)c2ccc([N+](=O)[O-])cc2)C(O)C1SC#N (stereo unspecified)
inactive: [1] 43.5% | [2] -2.3% | [3] 41.3% | [4] -10.1% | [5] 13.2% | [6] 42.8%

Cc1cc([N+](=O)[O-])ccc1NC(=O)OC(C)C
inactive: [1] -12.6% | [2] -30.2% | [3] 3.05% | [4] 8.8% | [5] 1.35% | [6] -9.35%

Nc1nc(N)c(N)c(Nc2ccc(Cl)cc2)n1
inactive: [1] 27.5% | [2] 22.3% | [3] 9% | [4] 21.4% | [5] -1.95% | [6] 2.5%

N/N=C1\CC(=O)NC(=O)N1
inactive: [1] -2.15% | [2] -11.1% | [3] 1.9% | [4] 1.8% | [5] 3.05% | [6] 0.05%

Cc1cccc(C)c1NCC(=O)NN
inactive: [1] 9.5% | [2] 6.05% | [3] 0.85% | [4] -22.9% | [5] 5.85% | [6] 8.55%

CCCC1CCCC12CCc1ccccc1C2=O (stereo unspecified)
inactive: [1] 15.3% | [2] -6.15% | [3] -11.1% | [4] 10.1% | [5] -5.8% | [6] 1.15%

CCOC(=O)c1nc2ccc(C(F)(F)F)cc2nc1Nc1cc(OC)c(OC)c(OC)c1
inactive: [1] -33.4% | [2] -17.4% | [3] -30.8% | [4] 2.85% | [5] -13.6% | [6] -11.1%

COC(=O)c1ccc(C(=O)c2ccccc2)cc1
inactive: [1] -1.15% | [2] 9.15% | [3] 27.9% | [4] 5.55% | [5] 14.2% | [6] 7.7%

NC(=O)c1[nH]nc(C2OC(CO)C(O)C2O)c1O (stereo unspecified)
inactive: [1] 8% | [2] -27.2% | [3] 7.35% | [4] -0.05% | [5] -22.9% | [6] 8.75%

Brc1ccc(C(c2ccc(Br)cc2)C(Br)(Br)Br)cc1
inactive: [1] 2.8% | [2] 3.75% | [3] 1.9% | [4] -12.9% | [5] 1.5% | [6] 8.2%

Cc1c(C)c(O)c(C)c(C)c1O
inactive: [1] -8.8% | [2] -17.1% | [3] -4.85% | [4] -13.2% | [5] 6.85% | [6] 11.4%
